The source of these data is PubChem BioAssay AID1671192 (National Center for Advancing Translational Sciences (NCATS), 2021).

Records with an inconclusive call do not appear. The source made the active and inactive calls. Calls follow the shape of the dose curve; as a rule, active = well fitted curve in the direction sought with a large enough effect; inconclusive = small, poorly fitted or top-dose-only effect, or another doubt; inactive = no such curve, though single readings can be large or run the other way.

Polyunsaturated fatty acid lipoxygenase ALOX15 (Homo sapiens), sequence (P16050 whole entry, looked up): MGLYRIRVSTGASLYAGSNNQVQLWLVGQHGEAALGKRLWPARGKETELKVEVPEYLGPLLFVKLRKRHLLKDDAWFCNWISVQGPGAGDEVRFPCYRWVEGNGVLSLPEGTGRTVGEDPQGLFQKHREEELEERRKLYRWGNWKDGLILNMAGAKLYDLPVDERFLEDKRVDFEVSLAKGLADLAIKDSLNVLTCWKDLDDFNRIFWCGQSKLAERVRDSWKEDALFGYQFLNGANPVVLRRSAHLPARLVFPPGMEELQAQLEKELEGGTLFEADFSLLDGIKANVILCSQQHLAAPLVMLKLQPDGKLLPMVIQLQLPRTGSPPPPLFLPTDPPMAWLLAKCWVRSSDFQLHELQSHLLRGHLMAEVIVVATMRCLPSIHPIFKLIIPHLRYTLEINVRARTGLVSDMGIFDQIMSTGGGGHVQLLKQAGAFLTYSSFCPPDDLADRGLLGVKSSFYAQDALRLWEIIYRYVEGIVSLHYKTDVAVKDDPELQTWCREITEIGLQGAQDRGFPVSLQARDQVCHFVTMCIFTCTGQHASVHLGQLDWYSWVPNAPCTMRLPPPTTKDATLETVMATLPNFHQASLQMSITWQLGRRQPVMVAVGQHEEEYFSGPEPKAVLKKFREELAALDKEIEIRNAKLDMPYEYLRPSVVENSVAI

The test concerns the target Polyunsaturated fatty acid lipoxygenase ALOX15 (Homo sapiens) (UniProt P16050). Nature of the test: Counterscreen qHTS for inhibitors of human arachidonate 12S-lipoxygenase (ALOX12): ALOX15 Assay. The following applies: purified ALOX15 enzyme activity; series mostly up to 110 µM. In a few lines: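 Xylenol orange–ferric complex formation, read as the 573 nm to 405 nm absorbance ratio, tracks product from 50 uM arachidonic acid turned over for 30 min at RT. Enzyme is 40 nM ALOX15, pH 7.5 HEPES buffer, compound-preincubated 15 min.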
`CCOCCCNc1ncnc2c1CN(C1CCNCC1)C(=O)CN2C`: the call was inactive.

Turning to `Cc1cc(C)cc(-c2ccc(CN3CCCC(c4nc5ccc(F)cc5c(=O)[nH]4)C3)cc2)c1` (centres undefined), the molecule was called inactive. Next, `O=C1NCc2ccccc2CC12CCN(Cc1ccc(Br)s1)CC2`: “inactive”; `O=C1NC(=NC2CCCC2)C2(CCN(CC3CC3)C2)N1c1cccnc1` (centres undefined): “inactive”; `O=C(c1ccc(C(F)(F)F)cc1)N1CCC2(CC1)C(=NC1CCCCC1)NC(=O)N2c1cc(F)cc(F)c1`: “inactive”.

Consider `CN1CC(=O)N(C2CCNCC2)Cc2c(NC3CCCCCC3)ncnc21`, for which the molecule was called inactive.

For the molecule `CCOc1cccc(CN2CCC3(Cc4ccccc4CNC3=O)C2)c1` (centres undefined), the result was inactive. `CN1CC(=O)N(C2CCNC2)Cc2c(NCCc3cccc(F)c3)ncnc21` (centres undefined): the call was inactive. For `CN1CC(=O)N(C2CCNCC2)Cc2c(NCCc3cccc(F)c3)ncnc21`, the outcome was inactive.

For the molecule `O=c1n(-c2ccc(C(F)(F)F)cc2)nc2n1CCN(Cc1ccc(C(F)(F)F)cc1)C2`, the molecule was called inactive. Next, `O=C1NC2(Cc3ccccc31)CN(C(=O)c1ccc3c(c1)OCO3)C2`: “inactive”; `CCC(=O)N1Cc2ccccc2CC2(CCCN(CC3CCNCC3)C2)C1` (centres undefined): “inactive”.

For `O=C(c1ccc2c(c1)OCO2)N1CCC2(CC1)C(=O)Nc1ccccc12`, the molecule was called inactive.

Consider `O=C1Nc2ccccc2C12CCN(S(=O)(=O)c1ccccc1)C2` (centres undefined), for which the outcome was inactive.

`NCCCC(=O)N1CCC2(CC1)CC(NC(=O)CN)c1ccccc12` (centres undefined): the molecule was classed as inactive. As for `O=C(O)c1cccc(-c2cnc3ccccc3c2)c1`, the entry is “inactive”.

On to `COc1cccc(N2C(=O)NC(=NC3CCCCC3)C23CCN(CC2CC2)CC3)c1`, for which the result was inactive.

Take `COc1cccc([S+](=O)([O-])N2CCn3c(nn(-c4ccc(Cl)cc4)c3=O)C2)c1`: the molecule was called inactive. Turning to `CN1CCC(C(=O)N2CCCC3(Cc4ccccc4CN3C(=O)c3ccccc3)C2)CC1` (centres undefined), the molecule was called inactive.
